Among the test systems are SK-MEL-2 melanoma; EKVX NSCLC; SN12C renal; UO-31 renal; TK-10 renal; ACHN renal; CAKI-1 renal; A498 renal; CCRF-CEM leukemia; MOLT-4 leukemia; SR leukemia; OVCAR-8 ovarian; OVCAR-5 ovarian; OVCAR-4 ovarian; SK-OV-3 ovarian; IGROV1 ovarian; OVCAR-3 ovarian; HS 578T breast; NCI/ADR-RES ovarian.
Common to all, as to assay: NCI-60 one-dose screen, 48 h (100 = growth as untreated, 0 = no growth, -100 = all killed)
What all share (conditions): 10 µM unless noted

The results in this text go back to PubChem BioAssay (NCI).

About 83,000 compounds went through this panel and 20% of them were active in at least one assay; those are over-represented in the sample as a whole.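 Testing used 96-well plates and a 48-hour single-concentration exposure. Example: -40 means 40% of the starting cells died.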 Unmarked numbers belong to inactive results. Active and inactive are the calls of the source. The calls were made as follows: active = growth percent below 10; inactive = the rest.

As for `CN(C)CCNC(=O)n1cc(-c2ccncc2)c(-c2cc(O)cc(Cl)c2)n1`, the growth in the test with SK-MEL-2 melanoma was 96.3%; with EKVX NSCLC, 107%; in the test on SN12C renal, 91.9%; in the test with UO-31 renal, 104%; in the test with TK-10 renal it was 92.6%; with ACHN renal, 80.6%. The growth was 109% with CAKI-1 renal; 82.2% in the test with A498 renal; 88% in the test with CCRF-CEM leukemia; 86.4% in the test with MOLT-4 leukemia; 29.6% in the test on SR leukemia; 86.9% in the test with OVCAR-8 ovarian. For the same compound, the growth in the test with OVCAR-5 ovarian is 106%; in the test on OVCAR-4 ovarian it was 118%; with SK-OV-3 ovarian it was 90.8%; with IGROV1 ovarian, 107%; with OVCAR-3 ovarian, 109%; in the test with HS 578T breast it was 93.3%. In addition, the growth in the test on NCI/ADR-RES ovarian is 100%.
Regarding `CC(=O)C1CCC2C3CC(C)=C4CC(O)CCC4(C)C3CCC12C` (stereo not given), the growth is 94.8% with SK-MEL-2 melanoma; 79.5% with EKVX NSCLC; 99.2% in the test with SN12C renal; 87.7% with UO-31 renal; 110% in the test on TK-10 renal; 94.8% with ACHN renal. The growth with CAKI-1 renal is 97.4%; with A498 renal it was 113%; in the test with CCRF-CEM leukemia, 92.4%; in the test on MOLT-4 leukemia it was 80%; in the test on SR leukemia, 89.9%; in the test on OVCAR-8 ovarian, 106%. The growth with OVCAR-5 ovarian was 112%; with OVCAR-4 ovarian, 93.4%; in the test on SK-OV-3 ovarian it was 112%; in the test with IGROV1 ovarian it was 104%; with OVCAR-3 ovarian, 113%; with HS 578T breast it was 103%. The growth in the test with NCI/ADR-RES ovarian is 101%.
With `CCCCc1nc(Cl)c(C2CC(c3ccc(S(N)(=O)=O)cc3)=NN2c2ccc(C#N)cc2)[nH]1` (stereo not given), the growth with SK-MEL-2 melanoma is 91%; in the test with EKVX NSCLC, 89.5%; with SN12C renal, 83%; in the test on UO-31 renal, 70.5%; in the test on TK-10 renal, 100%; with ACHN renal, 101%. For the same compound, the growth was 67.6% in the test on CAKI-1 renal; 74.2% in the test on A498 renal; 86.8% with CCRF-CEM leukemia; 76.1% in the test with MOLT-4 leukemia; 80.5% with SR leukemia; 83.2% in the test on OVCAR-8 ovarian. Moreover, the growth is 88.5% in the test with OVCAR-5 ovarian; 98.2% in the test on OVCAR-4 ovarian; 96.4% in the test with SK-OV-3 ovarian; 93% in the test with IGROV1 ovarian; 92.5% with OVCAR-3 ovarian; 79.4% with HS 578T breast. Besides, the growth in the test on NCI/ADR-RES ovarian was 107%.
As to `CN1C(=O)C(C2=NNC(c3ccccc3C(=O)O)C2)C(=O)N(C)C1=O` (stereo not given), the growth was 98.9% with SK-MEL-2 melanoma; 102% with EKVX NSCLC; 97.2% in the test on SN12C renal; 86.5% with UO-31 renal; 96.9% in the test on TK-10 renal; 106% with ACHN renal. In addition, the growth in the test with CAKI-1 renal is 86.6%; with A498 renal it was 90.8%; with CCRF-CEM leukemia, 96%; in the test on MOLT-4 leukemia, 93.8%; in the test with SR leukemia, 101%; with OVCAR-8 ovarian, 103%. In addition, the growth in the test on OVCAR-4 ovarian was 99%; with SK-OV-3 ovarian, 90.9%; with IGROV1 ovarian it was 106%; with OVCAR-3 ovarian, 110%; with HS 578T breast, 93.6%; in the test on NCI/ADR-RES ovarian, 108%.
With `O=C(NCCN1CCCC1)n1cc(-c2ccncc2)c(-c2cc(O)cc(Cl)c2)n1`, the growth in the test on SK-MEL-2 melanoma was 90.8%; in the test with EKVX NSCLC, 119%; in the test on SN12C renal, 82.5%; in the test with UO-31 renal, 100%; in the test on TK-10 renal it was 78.6%; with ACHN renal it was 82.2%. The growth in the test on CAKI-1 renal is 109%; in the test on A498 renal, 103%; in the test with CCRF-CEM leukemia, 85.7%; in the test with MOLT-4 leukemia, 82.7%; in the test with SR leukemia, 49.6%; with OVCAR-8 ovarian it was 77.8%. Further, the growth with OVCAR-5 ovarian was 113%; in the test on OVCAR-4 ovarian, 118%; in the test on SK-OV-3 ovarian it was 86.1%; with OVCAR-3 ovarian it was 116%; in the test with HS 578T breast it was 99.6%; in the test on NCI/ADR-RES ovarian, 101%.
As to `O=C(Nc1ccc(-n2ccc3c(NC(=O)c4ccccc4)nccc32)cc1)c1ccc(N2CCOCC2)c(C(F)(F)F)c1`, the growth in the test on SK-MEL-2 melanoma was 21%; in the test with EKVX NSCLC it was 65.6%; in the test on SN12C renal, 41.8%; with UO-31 renal, 0.765% (active); in the test with TK-10 renal, 27.6%; in the test on ACHN renal, 32.5%. The growth in the test with CAKI-1 renal is 25.6%; in the test with A498 renal, 68.9%; in the test with CCRF-CEM leukemia, 26.9%; with MOLT-4 leukemia it was 30.5%; with SR leukemia, 0.458% (active); with OVCAR-8 ovarian, 23.6%. For the same compound, the growth with OVCAR-5 ovarian was 56.8%; in the test with OVCAR-4 ovarian, 59.8%; in the test on SK-OV-3 ovarian, 30.3%; with IGROV1 ovarian it was 27.2%; in the test with OVCAR-3 ovarian it was 15.7%; in the test on HS 578T breast, 50%. Also, in the test with NCI/ADR-RES ovarian, the growth is 29%.
With `CCCCCCCC/C=C/CCCCCCCC1=NC(C)(C)CN1c1ccccc1`, the growth with SK-MEL-2 melanoma was 92.6%; in the test with EKVX NSCLC, 105%; in the test on SN12C renal it was 95.5%; with UO-31 renal, 61.7%; with TK-10 renal, 118%; in the test on ACHN renal, 101%. Moreover, the growth in the test on CAKI-1 renal is 90.1%; in the test on A498 renal, 105%; in the test on CCRF-CEM leukemia, 64.2%; in the test with MOLT-4 leukemia, 85.7%; with SR leukemia, 71.8%; in the test with OVCAR-8 ovarian, 87.3%. Also, the growth is 113% with OVCAR-5 ovarian; 80.2% in the test with OVCAR-4 ovarian; 99.1% in the test on SK-OV-3 ovarian; 101% with IGROV1 ovarian; 90.8% in the test with OVCAR-3 ovarian; 89.5% in the test with HS 578T breast. In the test with NCI/ADR-RES ovarian, the growth was 98.1%.
In the case of `O=[N+]([O-])c1ccc(N/N=C\c2ccc(O)cc2O)nc1`, the growth in the test with SK-MEL-2 melanoma is 28.9%; with EKVX NSCLC, 29.3%; in the test on SN12C renal, 50.9%; in the test with UO-31 renal, 28.1%; in the test with TK-10 renal it was 22.7%; in the test with ACHN renal, 26.8%. In addition, the growth with CAKI-1 renal is 4.77% (active); in the test with A498 renal it was 107%; in the test with CCRF-CEM leukemia it was 18.8%; with MOLT-4 leukemia, 13.6%; in the test on SR leukemia, 15.3%; with OVCAR-8 ovarian it was 25.4%. In addition, the growth in the test on OVCAR-5 ovarian was 57.9%; in the test on OVCAR-4 ovarian, 40%; in the test with SK-OV-3 ovarian it was 25.8%; in the test on IGROV1 ovarian, 28.7%; in the test on OVCAR-3 ovarian it was 74.8%; in the test on HS 578T breast it was 90.8%. In addition, the growth in the test on NCI/ADR-RES ovarian is 20.6%.
